This note sets out measurements from PubChem BioAssay AID624405 (Broad Institute, 2012).

Out of some 1,900 compounds screened, about 250 (13%) were called active. Not shown: some 4% with an inconclusive outcome.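 How the source made its calls: active means fitted curve reaches 40% rescue activity at or below the top valid dose, in every test run; inconclusive means test runs disagree, some active and some inactive; inactive means every run misses the threshold or moves the wrong way.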 Not all results are given here. Measured potencies and affinities stand elsewhere.

The test is described as follows: suppressors of statin myotoxicity in myotubes, dose response, cell-based, C2C12 myotubes, ATP luminescence, cherry pick (AID 624405).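 Further: myotubes are challenged with simvastatin at 10 µM to lower ATP.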 The following applies: C2C12 myotubes + simvastatin, 48 h, scaled: DMSO wells 0, geranylgeraniol wells 100; series mostly up to 19.5 µM.
Consider `Cc1ccc(-n2c(=O)cc(N3CCN(C(=O)c4ccco4)CC3)[nH]c2=O)cc1`, for which the outcome was inactive. For `COc1ccc(Oc2coc3c(CN(C)C)c(O)ccc3c2=O)cc1`, the result was inactive. Regarding `O=C(Nc1ccc(N2CCN(C(=O)c3ccccc3)CC2)c(Cl)c1)c1ccco1`, the result was inactive. The value for `Cc1cc(N2CCN(c3nnnn3-c3ccccc3)CC2)n2ncnc2n1` was “inactive”; that for `C=CCSc1nnc(CSc2nc3sc4c(c3c(=O)[nH]2)CCCC4)n1-c1ccccc1` was “inactive”.

Take `C[C@@H]1CN([C@@H](C)CO)C(=O)c2cc(C#CC3CCCCC3)cnc2O[C@H]1CN(C)C(=O)C1CCCCC1`: the outcome was inactive. On to `COc1cc2c(cc1OC)C(c1cc(OC)c(OC)c(OC)c1)NCC2` (centres undefined), for which the outcome was inactive.

For the compound `C[C@@H]1CCCCO[C@H](CN(C)C(=O)Nc2cccc3ccccc23)[C@@H](C)CN([C@H](C)CO)C(=O)c2cc(NS(=O)(=O)c3ccc(Cl)cc3)ccc2O1`, the outcome was inactive. Take `CCN(CC)C(=O)c1sc(N)c(C#N)c1C`: the result was inactive.

Take `COc1ccc(CN(C)C[C@H]2OCCCC[C@H](C)Oc3ccc(NC(=O)NC(C)C)cc3C(=O)N([C@@H](C)CO)C[C@H]2C)cc1`: the outcome was inactive. As for `CS(=O)(=O)N1CCN(c2cccc(Cl)n2)CC1`, the outcome was inactive. For the compound `O=C(c1ccccc1CCc1ccccc1)N1CCOCC1`, the outcome was inactive. As to `C[C@@H]1CCCCO[C@H](CN(C)S(=O)(=O)c2ccc(F)cc2)[C@H](C)CN([C@@H](C)CO)C(=O)c2cc(NC(=O)Cc3ccccc3)ccc2O1`, the result was inactive. For the compound `Cc1ccccc1C(=O)NCc1nnc(SCC(=O)N2CCN(c3ccccc3)CC2)n1C`, the result was inactive.

Turning to `C[C@@H]1CN([C@H](C)CO)C(=O)c2cccc(NC(=O)c3ccc(-c4nccs4)cc3)c2O[C@@H]1CN(C)C(=O)Nc1cccc2ccccc12`, the result was inactive.

On to `C[C@H](CO)N1C[C@H](C)[C@@H](CN(C)Cc2ccc(-c3ccccc3)cc2)Oc2ccc(NC(=O)Nc3ccc4c(c3)OCO4)cc2CC1=O`, for which the result was inactive. In the case of `C[C@H]1CN([C@@H](C)CO)C(=O)Cc2cc(NC(=O)Nc3ccc4c(c3)OCO4)ccc2O[C@@H]1CN(C)Cc1ccc(-c2ccccc2)cc1`, the outcome was inactive.

As to `C[C@@H]1CCCCO[C@@H](CN(C)S(=O)(=O)c2ccc(F)cc2)[C@H](C)CN([C@@H](C)CO)C(=O)c2cc(NC(=O)Nc3cccc4ccccc34)ccc2O1`, the outcome was inactive. On to `C[C@@H]1CN([C@@H](C)CO)S(=O)(=O)c2ccc(/C=C/c3ccccc3)cc2O[C@@H]1CN(C)C(=O)NC1CCCC1`, for which the result was inactive. As for `CCCn1c(SCC(=O)c2ccc(OC)c(OC)c2)nc2c1c(=O)n(C)c(=O)n2C`, the entry is “inactive”; as for `Cc1ccc(N(C(=O)Cn2nnc3ccccc32)C(C(=O)NCc2ccco2)c2ccc(C)o2)cc1` (centres undefined), “inactive”.

Take `C[C@@H]1CN([C@H](C)CO)C(=O)Cc2cc(NS(=O)(=O)c3ccc(F)cc3)ccc2O[C@H]1CN(C)Cc1ccc(Cl)c(Cl)c1`: the outcome was inactive. As for `C[C@@H]1CN([C@H](C)CO)C(=O)Cc2cc(NS(=O)(=O)c3ccc(F)cc3)ccc2O[C@@H]1CN(C)Cc1ccc(Cl)c(Cl)c1`, the outcome was inactive. Consider `C[C@@H]1CN([C@H](C)CO)C(=O)Cc2cc(NS(=O)(=O)c3ccc(F)cc3)ccc2O[C@H]1CN(C)Cc1ccc(C(F)(F)F)cc1`, for which the outcome was inactive. On to `C[C@@H]1CN([C@@H](C)CO)C(=O)Cc2cc(NS(=O)(=O)c3ccc(Cl)cc3)ccc2O[C@H]1CN(C)Cc1ccc(Cl)c(Cl)c1`, for which the result was inactive. Regarding `C[C@H](CO)N1C[C@H](C)[C@@H](CN(C)Cc2ccc(Cl)c(Cl)c2)Oc2ccc(NS(=O)(=O)c3ccc(Cl)cc3)cc2CC1=O`, the result was inactive. Take `C[C@@H]1CN([C@H](C)CO)C(=O)Cc2cc(NS(=O)(=O)c3ccc(F)cc3)ccc2O[C@@H]1CN(C)Cc1ccc(C(F)(F)F)cc1`: the outcome was inactive. Take `CCCCc1ccc(S(=O)(=O)NCCc2ccncc2)cc1`: the result was inactive.

`C[C@H](CO)N1C[C@H](C)[C@H](CN(C)S(=O)(=O)c2ccc(F)cc2)Oc2ncc(C#Cc3cccc(F)c3)cc2C1=O`: the outcome was inactive.

With `CCOC(=O)C1(C)NC(c2ccc(N(C)C)cc2)C2C(=O)N(c3ccc(OC)cc3)C(=O)C21` (centres undefined), the result was inactive. With `C[C@@H]1CN([C@@H](C)CO)C(=O)c2cc(NS(C)(=O)=O)ccc2O[C@@H](C)CCCCO[C@@H]1CN(C)S(=O)(=O)c1ccc(Cl)cc1`, the outcome was inactive.

Turning to `CCOc1nc(Nc2ccc(F)cc2)nc(N2CCN(c3ccc(OC)cc3)CC2)n1`, the result was inactive. As to `C[C@H]1CN([C@@H](C)CO)C(=O)c2cc(NC(=O)Nc3ccc4c(c3)OCO4)ccc2O[C@@H]1CN(C)C(=O)Nc1ccc(C(F)(F)F)cc1`, the outcome was inactive. For `O=C(CN(Cc1ccccc1C(F)(F)F)C(=O)CNC(=O)c1ccco1)NC1CCCC1`, the outcome was inactive. Take `Cc1cc(Cl)c(S(=O)(=O)N2CC(C)OC(C)C2)cc1OCC(N)=O` (centres undefined): the outcome was inactive. Take `C[C@@H]1CN([C@@H](C)CO)C(=O)c2cc(NC(=O)CCC(F)(F)F)ccc2O[C@@H](C)CCCCO[C@@H]1CN(C)Cc1ccc(C(F)(F)F)cc1`: the outcome was inactive.

On to `Cc1ccc(C(=O)Nc2c(C(=O)N3CCOCC3)cnn2-c2ccccc2)cc1`, for which the outcome was inactive. Take `Cc1cccc(NS(=O)(=O)c2ccc(-n3cccn3)cc2)c1C`: the result was inactive. Take `COc1ccc(NC(=O)CC2C(=O)NCCN2C(=O)c2ccc(Cl)cc2)cc1` (centres undefined): the result was inactive. The value for `C[C@H]1CN([C@@H](C)CO)C(=O)Cc2cc(NS(=O)(=O)c3cn(C)cn3)ccc2O[C@H]1CN(C)Cc1ccc(Cl)c(Cl)c1` was “inactive”. The value for `C[C@H](CO)N1C[C@H](C)[C@@H](CN(C)S(=O)(=O)c2ccc(F)cc2)Oc2cc(Br)ccc2S1(=O)=O` was “inactive”; that for `COc1ccc(C#Cc2ccc3c(c2)O[C@H](CN(C)C(=O)Nc2cccc(OC)c2)[C@H](C)CN([C@@H](C)CO)S3(=O)=O)cc1` was “inactive”. Turning to `C[C@H]1CN([C@@H](C)CO)S(=O)(=O)c2ccc(C#Cc3ccccc3)cc2O[C@@H]1CN(C)C(=O)Cc1ccccn1`, the outcome was inactive. Take `C[C@H](CO)N1C[C@H](C)[C@H](CN(C)C(=O)Nc2cc(F)ccc2F)Oc2cc(C#CC3CC3)ccc2S1(=O)=O`: the outcome was inactive. For the compound `COc1ccc(C#Cc2ccc3c(c2)O[C@H](CN(C)C(=O)Nc2cccc(OC)c2)[C@H](C)CN([C@H](C)CO)S3(=O)=O)cc1`, the result was inactive. With `C[C@H]1CN([C@@H](C)CO)S(=O)(=O)c2ccc(Br)cc2O[C@@H]1CN(C)S(=O)(=O)c1ccc(F)cc1`, the result was inactive. The value for `O=c1oc2cc(OCc3ccc(F)cc3F)ccc2cc1-c1ccccn1` was “inactive”; that for `CC(=O)C[C@@H](O)CC(=O)[C@@H]1OC(=O)CCCCCCc2ccccc21` was “inactive”.

For the compound `Cc1ccc(NS(=O)(=O)c2ccc(-c3ccc(=O)[nH]n3)o2)cc1Cl`, the outcome was inactive. Take `Cc1noc(C)c1S(=O)(=O)Nc1ccc2c(c1)C(=O)N([C@@H](C)CO)C[C@H](C)[C@H](CN(C)S(=O)(=O)c1ccc(Cl)cc1)OCCCC[C@@H](C)O2`: the result was inactive. As for `O=C(CN1CCOCC1)N1CCN(c2nnc(-c3ccccc3)c3ccccc23)CC1`, the entry is “inactive”. As for `Nn1c(SCC(=O)Nc2ccc(S(=O)(=O)N3CCCC3)cc2)nnc1C(F)(F)F`, the entry is “inactive”; as for `CCOC(=O)c1ccn(-c2nc(-c3ccco3)cc(C(F)(F)F)n2)n1`, “inactive”.

As to `CCn1c(SCC(=O)NCc2cccs2)nnc1-c1ccco1`, the result was inactive. In the case of `Cc1occc1-c1nnc(SCC(=O)c2ccc(Cl)cc2)n1CC1CCCO1` (centres undefined), the outcome was inactive. As for `Cc1cc(Cl)c(S(=O)(=O)Nc2ccc3c(c2)OCO3)cc1OCC(N)=O`, the entry is “inactive”; as for `O=C(CN1CCN(S(=O)(=O)c2ccc(Br)cc2)CC1)Nc1ccc2c(c1)OCCO2`, “inactive”; as for `C[C@@H]1CN([C@H](C)CO)C(=O)c2cccc(NC(=O)C3CCCCC3)c2O[C@@H]1CN(C)S(=O)(=O)c1ccc(Cl)cc1`, “inactive”. As for `Cc1ccc(C2C(=O)N(C3CCC(C)CC3)CC(=O)N2C2CCCC2)cc1` (centres undefined), the outcome was inactive. The value for `COc1cc(OC)cc(-c2nc(N)n[nH]2)c1` was “inactive”; that for `O=C(Nc1cccc(NC(=O)c2ccccc2F)c1)c1ccccc1` was “inactive”. As for `Cc1cccc(NC(=O)c2ccccc2C(=O)O)c1`, the entry is “inactive”. On to `C[C@H](CO)N1C[C@H](C)[C@@H](CN(C)C(=O)Nc2ccc(F)cc2)OCCCC[C@H](C)Oc2ccc(NC(=O)Cc3ccccc3)cc2C1=O`, for which the result was inactive. `Cc1cccc(OCC(=O)Nc2cc(C)on2)c1`: the outcome was inactive.

With `Cc1cccc(-c2noc(Cc3ccc(Cl)cc3)n2)c1`, the outcome was inactive. Turning to `Cc1ccc2nc(-c3ccccc3Cl)cc(C(=O)Nc3cc(C)on3)c2c1`, the result was inactive. For the compound `Cc1cc(C)cc(NC(=O)c2ccc(CSc3nnc(C)s3)cc2)c1`, the outcome was inactive. On to `COc1ccc(NC(=O)Nc2ccc3c(c2)C(=O)N([C@@H](C)CO)C[C@@H](C)[C@@H](CN(C)Cc2ccc(C(F)(F)F)cc2)OCCCC[C@H](C)O3)cc1`, for which the result was inactive. Take `CCOc1ccc(-c2nc(CSCC(=O)NCCN3CCOCC3)c(C)o2)cc1`: the result was inactive.

On to `COc1ccc(NC(=O)Nc2cccc3c2O[C@@H](CN(C)C(=O)Nc2cccc4ccccc24)[C@H](C)CN([C@H](C)CO)C3=O)cc1`, for which the result was inactive. On to `Cn1ccnc1SCC(=O)Nc1ccccc1`, for which the outcome was inactive.

`Cc1cc(=O)[nH]c(Nc2c(C)n(C)n(-c3ccccc3)c2=O)n1`: the outcome was inactive. For the compound `O=C(Cc1cccs1)Nc1nnc(Cc2ccccc2)s1`, the result was inactive. For `CCOC(=O)c1cnn(-c2ccccc2)c1-n1cccc1`, the outcome was inactive. As for `CC(=O)O[C@@H]1[C@H]2[C@@H](C[C@@H](C)[C@@H]3C=CC(=O)[C@@]13C)OC(=O)[C@@H]2C`, the entry is “inactive”; as for `COc1ccc(S(=O)(=O)NCCC(=O)NCc2ccccc2)cc1`, “inactive”. Turning to `COc1ccc(S(=O)(=O)NC(CC(=O)NCc2ccc3c(c2)OCO3)c2ccco2)cc1` (centres undefined), the outcome was inactive.

Regarding `O=C(Nc1ncn[nH]1)c1c(Cl)ccc(Cl)c1Cl`, the result was inactive. As for `CCCS(=O)(=O)N1CCCC(C(=O)NCCN2CCC(Cc3ccccc3)CC2)C1` (centres undefined), the result was inactive.
